This is a sample that favours compounds with a hit; in the whole collection about 15% have one here.
DT40 TDP1 CPT – growth inhibition of DT40 Tdp1-/-;hTDP1 cells with camptothecin (screen for TDP1 inhibitors) | chicken DT40 Tdp1-/-;hTDP1 cells + 20 nM CPT, ATP luminescence, 48 h | Potency, µM (series often up to 46.2 µM), inactives show top-dose activity change, negative = growth inhibition, actives largely listed as inhibitors | AID 686979 | hit rate 12% among 420,000; further: nearly all actives have a fitted effect of over 55% in size
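Chicken DT40 Tdp1-/- cells complemented with human TDP1, 400 cells/well, exposed to compounds plus 20 nM camptothecin for at least 48 h at 37 C; viability read as ATP content by CellTiter-Glo luminescence.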
ALOX12 inh – blocks human arachidonate 12S-lipoxygenase; P18054; AID 1671190; Potency, µM (titrated, usually from 108 µM), inactives show at the top dose activity change, negative = inhibition, actives largely listed as inhibitors; hit rate 1.1% among 580,000; purified 12hLO, xylenol orange hydroperoxide absorbance
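Purified human 12hLO (150 nM final) in 25 mM Hepes, 0.01% Triton X-100, pH 7.0 was preincubated 15 min at room temperature with compound. Then 40 uM arachidonic acid was added, 30 min. Hydroperoxide was read by Fe-XO absorbance ratio 573/405 nm.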
ELG1 repair inh – inhibitors of ELG1-dependent DNA repair in HEK293T cells. HEK293T ELG1-luciferase reporter, luminescence, 16 h; DNA damage induced by 5-fluorouridine. Potency, µM (series often up to 46.1 µM), for inactives: top-dose activity change, negative = inhibition, usual class: inhibitors. hit rate 2.3% among 330,000. AID 504467; further: nearly all actives have a fitted effect of over 55% in size
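Luminescence from the luciferase reporter, measured 30 min after ONE-Glo reagent at room temperature, was the read-out. Beforehand, 2,000 cells per well were exposed for 16 hr at 37 °C to 5-fluorouridine together with compound or vehicle.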
TDP1 cell noCPT – qHTS for Inhibitors of human tyrosyl-DNA phosphodiesterase 1 (TDP1): qHTS in cells in absence of CPT | DT40 Tdp1-/- hTDP1 cells, no CPT, ATP luminescence, 48 h | Potency, µM (highest dose often 46.2 µM), inactives show top-dose activity change, negative = growth inhibition, hits mostly inhibitors | hit rate 15% among 420,000 | AID 686978, 2013; further: nearly all actives have a fitted effect of over 55% in size
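No-CPT arm: Tdp1-/-;hTDP1 DT40 cells (400/well) plus compounds, incubated ≥48 hr at 37 °C. Readout CellTiter-Glo luminescence.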
Gal4-VP16 FLuc – counter-screen for ROR gamma inhibitors: Gal4-VP16 reporter. Drosophila S2 Gal4-VP16 UAS-luciferase, luminescence, 20 h. AID 2546. Potency, µM (series often up to 53.6 µM), for the others: top-dose activity, negative = inhibition, usual class: inhibitors. hit rate 3.5% among 310,000;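 further: Gal4-VP16 expression switched on by copper sulfate through the metallothionein promoter; nearly all actives have a fitted effect of over 50% in size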
RORg inh – inhibitors of mouse ROR gamma transcriptional activity. P51450. Drosophila S2 Gal4-RORgamma UAS-luciferase reporter, 20 h. Potency, µM (top dose mostly 53.6 µM), without a hit: at the top dose activity change, negative = inhibition, hits mostly inhibitors. hit rate 5.4% among 310,000. AID 2551; further: nearly all actives have a fitted effect of over 60% in size
Target sequence (P51450 whole entry, looked up, the tested form may be a part): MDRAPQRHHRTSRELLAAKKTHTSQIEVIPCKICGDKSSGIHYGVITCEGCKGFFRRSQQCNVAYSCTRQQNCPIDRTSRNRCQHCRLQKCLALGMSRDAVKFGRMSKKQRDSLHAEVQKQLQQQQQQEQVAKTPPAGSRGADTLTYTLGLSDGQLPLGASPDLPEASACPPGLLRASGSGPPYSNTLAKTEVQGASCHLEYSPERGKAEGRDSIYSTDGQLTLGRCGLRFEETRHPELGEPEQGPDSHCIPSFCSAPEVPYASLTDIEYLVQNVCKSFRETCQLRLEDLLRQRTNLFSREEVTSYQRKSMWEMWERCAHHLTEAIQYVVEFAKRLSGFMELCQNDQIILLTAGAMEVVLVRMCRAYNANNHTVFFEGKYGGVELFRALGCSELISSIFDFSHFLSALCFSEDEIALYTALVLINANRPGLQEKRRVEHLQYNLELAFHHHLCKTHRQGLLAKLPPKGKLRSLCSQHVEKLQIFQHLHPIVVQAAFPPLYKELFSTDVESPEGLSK
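Using a luciferase readout, inhibitors were identified by reduced reporter activity in Drosophila cells coexpressing a copper-inducible Gal4–ROR gamma fusion and UAS-driven Photinus luciferase, incubated 20 hr after 700 uM copper sulfate.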
Starred values were filed as active, the others as inactive; ? = inconclusive; . = no result given; [ ] = dose if it differs, or a comment. The call rests on the fitted dose curve; in most records, active means well fitted curve in the direction sought with a large enough effect; inconclusive means small, poorly fitted or top-dose-only effect, or another doubt; inactive means no such curve, though single readings can be large; an effect the other way counts as inactive or inconclusive. On the % scale 0 is the no-effect control and ±100 the full control effect; potency means the concentration at half of the fitted maximal effect.

SMILES	DT40 TDP1 CPT	ALOX12 inh	ELG1 repair inh	TDP1 cell noCPT	Gal4-VP16 FLuc	RORg inh
COc1cc(/C=N/NC(=S)N/N=C/c2cc(OC)c(OC)c(OC)c2)cc(OC)c1OC	4.1µM*	2%	?	3.7µM*	4µM*	?
CCOC(=O)c1sc(N)c(C(=O)OC)c1C	-1%	-6%	?	-5%	12%	20%
CC(O)c1ccc2c(c1)OCCOCCOCCOCCO2 (centres undefined)	.	-23%	.	.	.	.
CCC(Cc1ccccc1)NC(=O)c1ccc2nc(N3CCOCC3)sc2c1 (centres undefined)	15µM*	11%	?	13µM*	8%	32%
CCOc1ccc(-c2cn3c(n2)sc2cc(C(=O)NCCCN(CC)CC)ccc23)cc1	0.73µM*	?	.	0.82µM*	.	.
COC(=O)CC1Oc2ccc(F)cc2-n2cc(-c3ccc(Cl)cc3)nc21 (centres undefined)	9.2µM*	-11%	.	4.1µM*	.	.
COc1ccccc1/C=C/C=N/n1c(-c2n[nH]c3c2CCC3)n[nH]c1=S	?	?	?	13µM*	0%	-30%
CCOC(=O)c1c(N2C(=O)C3C4C=CC(O4)C3C2=O)sc2c1CCCC2 (centres undefined)	8.2µM*	?	.	16µM*	18µM*	?
Cc1ccc(-c2nnn(C/C(N)=N/O)n2)cc1	10%	5%	?	-7%	2.8µM*	2.8µM*
Cc1ccc2c(c1)C(C)(c1ccccc1)CC(C)(C)N2C(=O)c1ccc(F)cc1 (centres undefined)	?	-10%	.	13µM*	.	.
COc1ccc(C(=O)NC(=S)N2CCNC(=O)C2)cc1Br	-12%	11%	0%	-5%	?	16µM*
C[C@H](CO)N1C[C@H](C)[C@@H](CN(C)S(=O)(=O)c2ccccc2)Oc2c(NC(=O)Nc3ccccc3)cccc2C1=O	-17%	-2%	?	-22%	.	.
O=C(CSc1nc(Nc2ccccc2)nc(N2CCOCC2)n1)NC1CCCCC1	?	?	7%	?	2%	6%
Cc1ccc(C2CC(=O)CC(c3ccc(C)cc3C)S2)c(C)c1 (centres undefined)	.	7%	.	.	.	.
N#CC1=C(SCC(=O)NC23CC4CC(CC(C4)C2)C3)NC(=O)C(C#N)C12CCCCC2 (centres undefined)	18µM*	?	13µM*	23µM*	16µM*	?
CNC(=O)CSc1nnc(-c2cccc(S(=O)(=O)N3CCOCC3)c2)n1-c1ccc(F)cc1	-13%	0%	15%	-3%	-1%	20%
S=c1[nH]nc(CN2CCCCC2)n1Cc1ccccc1	15µM*	-24%	-22%	16µM*	18µM*	3.2µM*
CCCn1c(=O)n(CC(=O)Nc2ccccc2OC)c(=O)c2c1nc(C)n2CCOC	.	21%	.	.	.	.
COc1ccc(S(=O)(=O)N(C)C[C@H]2Oc3ncc(C#CC4(O)CCCC4)cc3C(=O)N([C@@H](C)CO)C[C@@H]2C)cc1	9.2µM*	?	.	?	.	.
FC(F)(F)c1cc(CO[C@H]2CCCN[C@H]2c2ccccc2)cc(C(F)(F)F)c1	11µM*	7%	.	13µM*	-28%	25µM*
Cc1cc(Cl)ccc1NC(=O)NC1CCN(S(=O)(=O)c2ccc(F)cc2)CC1	23µM*	-7%	-26%	?	-14%	26%
CCC(C)NC(=O)CSc1ccc(S(=O)(=O)N2CCN(Cc3ccccc3)CC2)cn1 (centres undefined)	?	-10%	?	29µM*	.	.
O=C(C[n+]1ccn(-c2ccccc2)c1)c1ccc([N+](=O)[O-])cc1	15µM*	0%	-18%	16µM*	.	.
O=C(Nc1ccc([N+](=O)[O-])cc1)c1cccc([N+](=O)[O-])c1	6%	?	.	9%	.	.
Cc1cc2c(C)nc(Cc3ccccc3)nc2o1	-12%	0%	18µM*	-19%	0%	34%
SMILES	DT40 TDP1 CPT	ALOX12 inh	ELG1 repair inh	TDP1 cell noCPT	Gal4-VP16 FLuc	RORg inh
CCOc1ccc(C2c3[nH]c4ccccc4c3CCN2C(=O)CSc2ccccc2)cc1 (centres undefined)	?	-20%	.	21µM*	.	.
COc1cccc(C(=O)Cn2c(N3CCCCC3)nc3c2c(=O)n(C)c(=O)n3C)c1	?	-11%	-1%	18µM*	1%	-17%
COc1ccc(OCC(=O)Nc2ccc(S(=O)(=O)Nc3nc(C)cc(C)n3)cc2)cc1	-25%	-1%	8%	-22%	3%	-10%
Cc1cccc(NC(=S)N2CCC(c3nc4ccccc4o3)CC2)c1	?	?	-2%	29µM*	8%[10 µM]	7.1µM*
Cc1cc2nc(C(F)(F)F)c(=O)n(C(C)C(=O)NCc3ccccc3)c2cc1C (centres undefined)	.	-13%	.	.	.	.
CCCNC(=O)c1cc2n(n1)CCCN(Cc1ccc(C)cc1)C2=O	-17%	-20%	.	-12%	.	.
COc1ccc(-n2c(=O)c3c(n2Cc2ccccc2)CN(C(=O)c2ccnn2C)CC3)cc1	.	1%	.	.	.	.
N#Cc1ccc(CSc2ccccc2C(=O)Nc2ccc3c(c2)OCCCO3)cc1	.	14µM*	.	.	.	.
O=c1ccsc2ccccc12	7%	-6%	.	2%	.	.
CCN(CC)CCN1CCN(c2cncc(-c3ccc4ccccc4c3)n2)CC1	12µM*	?	.	16µM*	.	.
CCN1C(=O)S/C(=C/c2ccc(Oc3ccc([N+](=O)[O-])cn3)c(OC)c2)C1=O	?	6%	-29%	13µM*	-10%	16%
CCOc1ccc(-c2c(C(=O)N/N=C(\C)c3ccccc3OC)nnn2-c2nonc2N)cc1	-10%	43%	?	-4%	-7%	5.6µM*
Cc1cc(Br)cc(C)c1C(=O)O	.	-23%	.	.	.	.
Cc1cccc(OCC(=O)NCCn2cccc2-c2nc(-c3ccc4c(c3)OCO4)no2)c1	.	30%	.	.	.	.
COc1ccc(C2=N[C@H](c3ccccc3)CO2)cc1	.	.	.	.	-6%[96.6 µM]	16µM*

High-throughput results deposited in PubChem by National Center for Advancing Translational Sciences (NCATS).
